# Reference: PubChem BioAssay (Tox21)
# Records with an inconclusive call do not appear. Values without a mark were called inactive. Active and inactive are the calls of the source. The call rests on the fitted dose curve; in most records, active means well fitted cell-killing curve with a large enough effect in the repeat runs; inconclusive means weak or mixed curves, or effect the other way; inactive means no such curve, though single readings can be large or run the other way.
# Assay: qHTS assay to identify small molecule antagonists of the peroxisome proliferator-activated receptor gamma (PPARg) signaling pathway - cell viability counter screen (AID 743194); further: nearly all actives have a fitted effect of over 55% in size
# Details: PPARg-bla HEK293H viability, CellTiter-Glo luminescence, 17 h, co-treated with 50 nM rosiglitazone; series mostly up to 62.6 µM; activity change, negative = cytotoxicity: at the top concentration
# Text: U.S. Tox21 Program National Center for Advancing Translational Sciences [NCATS] NIH Chemical Genomics Center [NCGC] U.S. Environmental Protection Agency [EPA] National Institutes of Environmental Health Sciences [NIEHS] National Toxicology Program [NTP] U.S. Food and Drug Administration [FDA] Tox21 Assay Overview: The peroxisome proliferator-activated receptors (PPARs) are lipid-activated transcription factors of the nuclear receptor superfamily with three distinct subtypes namely PPAR alpha, PPAR delta (also called PPAR beta) and PPAR gamma (PPARg). All these subtypes heterodimerize with Retinoid X receptor (RXR) and these heterodimers regulate transcription of various genes. PPAR-gamma receptor (glitazone receptor) is involved in the regulation of glucose and lipid metabolism. To identify the compounds that activate PPAR-gamma signaling, GeneBLAzer PPAR gamma UAS-bla HEK293H cell line (Invitrogen, Carlsbad, CA, USA) containing a beta-lactamase reporter gene under the control of an Upstream Activator Sequence (UAS) was used to screen the Tox21 compound library. The cytotoxicity of the Tox21 compound library against the PPARg-bla cell line was tested in parallel by measuring the cell viability using CellTiter-Glo assay in the same wells.
# Tox21 Assay Protocol Summary: PPARg-bla cells were dispensed at 3000 cells/5uL/well in 1536-well black wall/clear bottom plates using a Multidrop Combi (Thermo Fisher Scientific, Waltham, MA) dispenser. After the assay plates were incubated at 37 C and 5% CO2 for 5 h, 23 nL of compounds dissolved in DMSO, positive controls or DMSO only was transferred to the assay plate by a Pintool station (Kalypsys, San Diego, CA), followed by addition of 1ul Rosiglitazone (50 nM, final concentration in the wells). The assay plates were incubated at 37 C for 17 h, and then 1 uL of LiveBLAzerTM B/G FRET substrate was added using a Bioraptr Flying Reagent Dispenser (FRD) workstation (Beckman Coulter, Indianapolis, IN, USA). The assay plates were incubated at room temperature for 1 h and fluorescence intensity was measured by an Envision plate reader (PerkinElmer, Shelton, CT). For cell viability readout that measures cytotoxicity, 4 ul/well of CellTiter-Glo reagent was added into the assay plates using a Flying Reagent Dispenser. After 30 min incubation at room temperature, the luminescence intensity in the plates was measured using a ViewLux plate reader (PerkinElmer).
# On the % scale 0 is the no-effect control and ±100 the full control effect.
SMILES,outcome,"activity change, negative = cytotoxicity"
O=[N+]([O-])c1ccc(/C=C/c2ccc([N+](=O)[O-])cc2S(=O)(=O)O)c(S(=O)(=O)O)c1,inactive,–
CC1CCC(C(C)C)C(O)C1 (stereo not given),inactive,–
OCCOCCOCCO,inactive,–
CCCCCCCCCCCCOCCO,inactive,–
C/C=C1/CC2C=CC1C2 (stereo not given),–,5.05%
c1ccc(OCCOc2ccccc2)cc1,inactive,–
CN(C)CCC(c1ccccc1)c1ccccn1 (stereo not given),inactive,–
FC(F)(F)c1ccc(Cl)c(Cl)c1,–,0.942%
O=C(OCCOCCOC(=O)c1ccccc1)c1ccccc1,inactive,–
CSCCC=O,inactive,–
CN(C)CCOCCN(C)C,inactive,–
NNc1nncc2ccccc12,inactive,–
O=C(O)CCCC[C@@H]1SC[C@@H]2NC(=O)N[C@@H]21,inactive,–
CCCCCCCCCCCCCCO,inactive,–
O=C(O)c1cc(O)c(O)c(O)c1,inactive,–
C=C(C)C(=O)O[C@H]1C[C@@H]2CC[C@@]1(C)C2(C)C,inactive,–
CC(C)(C)[C@@H](O)[C@@H](Cc1ccc(Cl)cc1)n1cncn1,inactive,–
O=C(O)c1cc(=O)c2c(OCC(O)COc3cccc4oc(C(=O)O)cc(=O)c34)cccc2o1,inactive,–
C[C@H]1C[C@@H]2[C@H]([C@@H](O)C[C@@]3(C)[C@H]2CC[C@]3(O)C(=O)CO)[C@@]2(C)C=CC(=O)C=C12,inactive,–
O=c1[nH]nnc2ccccc12,–,21% [at 81.1 µM]

SMILES,outcome,"activity change, negative = cytotoxicity"
O=C(O)[C@H](O)[C@@H](O)[C@H](O)[C@H](O)CO,inactive,–
CCCCCCCC(=O)OC,inactive,–
CC(O)COCC(C)O (stereo not given),–,1.53%
CCc1ccc(CCOc2ccc(CC3SC(=O)NC3=O)cc2)nc1 (stereo not given),inactive,–
Cc1occc(=O)c1O,inactive,–
CC(C)(N)CO,inactive,–
CC1=CCC2CC1C2(C)C (stereo not given),inactive,–
CCN(CC)CCCC(C)Nc1ccnc2cc(Cl)ccc12 (stereo not given),inactive,–
COCCCOc1ccnc(CS(=O)c2nc3ccccc3[nH]2)c1C (stereo not given),inactive,–
CCCCN(CCCC)CCCC,inactive,–
CCC(O)OC(O)CC (stereo not given),inactive,–
CC(=O)OCC(=O)[C@@]12N=C(C)O[C@@H]1C[C@H]1[C@@H]3CCC4=CC(=O)C=C[C@]4(C)[C@H]3[C@@H](O)C[C@@]12C,inactive,–
C#CCN(C)Cc1ccccc1,inactive,–
CCc1cccc(C)c1N,inactive,–
c1ccc2c(c1)ccc1ccccc12,inactive,–
CC[C@H](C)C(=O)O[C@H]1C[C@@H](C)C=C2C=C[C@H](C)[C@H](CC[C@@H]3C[C@@H](O)CC(=O)O3)[C@H]21,inactive,–
CCCCCC(N)=O,inactive,–
O=C(O)c1ccc(C(=O)O)cc1,–,0.676%
CCCCC(CC)COC(=O)CS (stereo not given),inactive,–
CC(=O)CC(=O)Nc1ccccc1,inactive,–
